Measurements taken from PubChem BioAssay AID504832 (National Center for Advancing Translational Sciences (NCATS), 2011).
About 18,000 (5.8%) of roughly 310,000 compounds were called active. Inconclusive results (about 22%) are left out. Calls follow the shape of the dose curve; as a rule, active = well fitted inhibition curve with a large enough effect; inconclusive = small, poorly fitted or top-dose-only effect, or another doubt; inactive = no such curve, though single readings can be large or run the other way. Shown is part of a subset that was picked to be rich in actives. Where a call stands in place of a potency, no number is given.

experiment: Primary qHTS for delayed death inhibitors of the malarial parasite plastid, 48 hour incubation; conditions: P. falciparum luciferase growth in erythrocytes; series mostly up to 28.7 µM
Procedure, shortened: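 In quantitative HTS format, infected erythrocytes bearing luciferase-reporter parasites were treated for a single generation at 37 C. Luminescence after adding detection reagent served as the growth measure.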
Potency is read from the fitted curve at half-maximal effect.

| SMILES | Potency |
| --- | --- |
| Cc1ccc(NS(=O)(=O)c2ccc(-c3ccc(=O)[nH]n3)o2)c(C)c1 | inactive |
| COc1ccc(C(=O)NC(=S)N2CCNC(=O)C2CC(=O)OC(C)C)cc1 (configuration not stated) | inactive |
| O=C(OCCN1C(=O)c2ccccc2C1=O)Oc1ccccc1 | inactive |
| COc1cc2ccccc2cc1C(=O)Nc1ccccc1C | inactive |
| CCn1c(=S)sc2c(=O)n(CC(=O)Nc3cccc(Br)c3)c(C)nc21 | inactive |
| NC(=O)CSc1nnc(NC(=O)c2ccc(Br)o2)s1 | inactive |
| CCc1noc(C)c1C(=O)Nc1nc2ccc(OC)cc2s1 | inactive |
| O=C(Nc1ccccc1)N1CCC(C(=O)N2CCN(Cc3ccccc3)CC2)CC1 | inactive |
| CC(=O)Nc1ccc(NC(=O)CC2CCCC2)cc1 | inactive |
| O=C(C1=C[C@H](c2ccc(C(F)(F)F)cc2)C[C@H](OCc2ccc(CO)cc2)O1)N1CCN(Cc2ccccc2)CC1 | 3.7 µM (active) |
| Cc1nn(-c2ccccc2)c2sc(C(=O)N(Cc3ccco3)C(C)C(=O)NC(C)(C)C)cc12 (configuration not stated) | 11.7 µM (active) |
| O=C1[C@H]2[C@@H](c3ccc(Cl)cc3)N3C(=O)N(c4cccc(F)c4)C(=O)[C@@]3(Cc3ccccc3)[C@H]2C(=O)N1C1CCCCC1 | 9.28 µM (active) |
| CN(C)CCn1c2c(c(SCC(=O)NCc3ccccc3)nc1=O)CCC2 | inactive |
| CC(c1ccccn1)N(C)C(=O)c1ccc2nc(Cc3cccc(Cl)c3)oc2c1 (configuration not stated) | inactive |
| Cc1ccc(Cc2nnc(SCC(=O)Nc3ccccc3C)[nH]c2=O)cc1 | inactive |
| CCOc1ccc(NC(=O)C2CCCN(C(=O)Nc3ccccc3)C2)cc1 (configuration not stated) | inactive |
| C=CCNC(=O)c1csc(-c2ccccc2)n1 | inactive |
| O=C(NCCN1C(=O)S/C(=C\c2cccnc2)C1=O)c1cccc(OC(F)F)c1 | inactive |
| CN(C)CCNC(=O)c1[nH]nc2c1CCc1ccccc1-2 | inactive |
| COc1ccc(S(=O)(=O)N2CCOCC2)cc1NC(=O)c1ccc(OCC(C)C)c(OC)c1 | 9.28 µM (active) |
| C#CC(CCN1CCCCC1)(OC)c1ccccc1 (configuration not stated) | inactive |
| C/C(=N\NC(=O)Cc1ccccc1[N+](=O)[O-])c1cccnc1 | inactive |
| O=C(COC(=O)c1cccs1)Nc1ccccc1Cl | inactive |

| SMILES | Potency |
| --- | --- |
| CCCCC(=O)Nc1ccc(C(=O)Nc2cc(C(F)(F)F)ccc2Cl)cc1 | inactive |
| Nc1cc(N)nc(SCc2cccc(F)c2)n1 | inactive |
| CC(NC(=O)COc1cccnc1[N+](=O)[O-])c1ccc(Cl)cc1Cl (configuration not stated) | inactive |
| O=C1CCCN1C(=O)COc1ccc([N+](=O)[O-])cc1 | inactive |
| CCc1c(C)nc(SCC(=O)NC2CCCC2)[nH]c1=O | inactive |
| CCOC(=O)C1(Cc2cccc(OC)c2)CCCN(C(=O)CCSC)C1 (configuration not stated) | inactive |
| COc1ccc(S(=O)(=O)NCC(=O)NC2CC2)cc1OC | inactive |
| c1ccc(C(c2ccccc2)N2CCN(Cc3nnnn3C3CCCCC3)CC2)cc1 | 8.28 µM (active) |
| COC(=O)C1(O)CC(C(C)C)=NN1C(=O)c1ccc(Cl)cc1 (configuration not stated) | inactive |
| CCn1c(=O)c2ccccc2n(CC(=O)N2CCCc3ccccc32)c1=O | inactive |
| Cc1cccc(C(=O)NCC(=O)OCC(=O)N(C)CC(=O)Nc2ccccc2Cl)c1 | inactive |
| Cc1c(Cl)cccc1NC(=S)N(Cc1ccccc1)Cc1cccnc1 | 10.4 µM (active) |
| CSc1ccc(Cl)c(C(=O)OCC(=O)N2CCNC2=O)c1 | inactive |
| Cc1ccc2nc(N(CCN(C)C)C(=O)C3=COCCO3)sc2c1 | inactive |
| CC(=O)c1c(C)oc2ccc(NS(=O)(=O)c3ccccc3)cc12 | inactive |
| COc1ccc(C(=O)OCC(=O)N2CC(=O)Nc3ccccc32)cc1Br | inactive |
| CCC(C)c1ccccc1N1CC(C(=O)N2CCN(S(=O)(=O)c3ccc(F)cc3)CC2)CC1=O (configuration not stated) | 10.4 µM (active) |
| COc1cc(C(C(=O)NC2CCCC2)N(C(=O)c2ccco2)c2ccccc2C(C)=O)cc(OC)c1OC (configuration not stated) | inactive |
| CCc1ccc(OCC(=O)OC(C)C(=O)NC2CC2)cc1 (configuration not stated) | inactive |
| Cc1cc(OCc2cc(C(=O)NCc3cc(C(C)C)no3)no2)cc(C)c1Cl | inactive |
| CCOC(=O)c1sc(NC(=O)c2sc(C)nc2C)nc1C | inactive |
| CCOC(=O)c1sc2nc(SC)nc(-c3ccccc3)c2c1N | inactive |
| COC(=O)c1cc(OC)ccc1-c1ccc(OC)cc1 | inactive |

| SMILES | Potency |
| --- | --- |
| O=C(NCCC1CCCCN1S(=O)(=O)c1cccs1)C(=O)Nc1ccc(F)cc1F (configuration not stated) | inactive |
| CCn1c(O)c(N=NC(=O)c2cccc(S(=O)(=O)N3CCCCC3)c2)c2ccccc21 | 11.7 µM (active) |
| COc1ccc(N2CCC(CNC(=S)Nc3c(C)cccc3C)C2)cc1 (configuration not stated) | 11.7 µM (active) |
| CC(C)CN(C(=O)Cn1c(=O)cnc2ccccc21)C1CCS(=O)(=O)C1 (configuration not stated) | inactive |
| Cc1ccc(S(=O)(=O)N2CCCC(C(=O)N3CCN(C)CC3)C2)cc1 (configuration not stated) | inactive |
| CC(C)C1N=C2c3ccccc3N=C(SCC(=O)c3ccc(O)c(O)c3)N2C1=O (configuration not stated) | 11.7 µM (active) |
| CCCC(c1nnnn1C(C)(C)C)N1CCN(Cc2ccccc2)CC1 (configuration not stated) | inactive |
| CCOC(=O)C1CCN(C(=O)Cn2cc(C#N)c3ccccc32)CC1 | inactive |
| Cc1ccc(C)c(N2CCN(C(=O)CCCCn3c(=O)[nH]c4ccccc4c3=O)CC2)c1 | inactive |
| CCOC(=O)C1(Cc2ccc(O)cc2)NC(c2ccccc2F)C2C(=O)N(C)C(=O)C21 (configuration not stated) | inactive |
| O=C(N/N=C/c1ccoc1)c1ccc(Cl)cc1Cl | inactive |
| CCc1ccc(OCC(=O)N(Cc2ccccc2)C2CCS(=O)(=O)C2)cc1 (configuration not stated) | inactive |
| CC(CN1CCOCC1)OC(=O)c1ccc(C(C)(C)C)cc1 (configuration not stated) | inactive |
| CN(NS(=O)(=O)c1cccs1)c1ncc(C(F)(F)F)cc1Cl | inactive |
| N#CCSc1nc(-c2ccccc2)nc2ccc(F)cc12 | inactive |
| CCc1ccccc1N(CC(=O)NCC1CCCO1)C(=O)CCC(=O)Nc1nccs1 (configuration not stated) | inactive |
| COc1ccc(CCN2C(=O)C(C)=C(C)C2=O)cc1OC | inactive |
| N#C/C(=C\C1=C(N2CCOCC2)C(=C\c2ccccc2)/CC1)C(=O)Nc1ccccc1F | inactive |
| O=C1CC(c2cccc(Br)c2)C2=C(CCCC2=O)N1 (configuration not stated) | inactive |
| O=C(O)CCCC(=O)N1N=C(c2ccco2)CC1c1ccco1 (configuration not stated) | inactive |
| Cc1ccc(Oc2nc(-c3ccccn3)nc3ccccc23)cc1 | 1.47 µM (active) |
